Data reported in PubChem BioAssay (NCI).
The panel holds about 83,000 compounds, 20% with a hit somewhere; the sample as a whole holds those more often.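 Activity criterion: percent growth below 10, measured after cells in 96-well plates were exposed to a single compound concentration for 48 hours.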 Calls of active or inactive are those of the source.

Tests used:
Test in all cases: NCI-60 one-dose screen, 48 h (100 = growth as untreated, 0 = no growth, -100 = all killed)
DU-145 prostate = tested on: DU-145 prostate
K-562 leukemia = tested on: K-562 leukemia
MALME-3M melanoma = tested on: MALME-3M melanoma
MDA-MB-231 breast = tested on: MDA-MB-231 breast
RXF 393 renal = tested on: RXF 393 renal
SF-268 CNS = tested on: SF-268 CNS
SF-295 CNS = tested on: SF-295 CNS
SF-539 CNS = tested on: SF-539 CNS
UACC-257 melanoma = tested on: UACC-257 melanoma
M14 melanoma = tested on: M14 melanoma

Measured: growth

Cc1[nH]c(-c2nc3ccccc3[nH]2)c(C)c1C(=O)NC(C)C1CCCCC1 (centres undefined)
inactive: DU-145 prostate; 10 µM 98.8% | K-562 leukemia; 10 µM 68.7% | MALME-3M melanoma; 10 µM 82.1% | MDA-MB-231 breast; 10 µM 70.3% | RXF 393 renal; 10 µM 77.2% | SF-268 CNS; 10 µM 94.9% | SF-295 CNS; 10 µM 101% | SF-539 CNS; 10 µM 89.4% | UACC-257 melanoma; 10 µM 87%
active: DU-145 prostate; 100 µM -96.3% | K-562 leukemia; 100 µM -24.3% | MALME-3M melanoma; 100 µM -72.6% | MDA-MB-231 breast; 100 µM -70.8% | RXF 393 renal; 100 µM -92% | SF-268 CNS; 100 µM -71.4% | SF-295 CNS; 100 µM -88.8% | SF-539 CNS; 100 µM -97.7% | UACC-257 melanoma; 100 µM -64.6%

CNC(=O)c1cc(Oc2ccc(CC(=O)Nc3cc(C(C)(C)C)nn3C)cc2)ccn1
inactive: DU-145 prostate; 1 µM 91.6% | DU-145 prostate; 10 µM 76.3% | DU-145 prostate; 30 µM 103% | K-562 leukemia; 1 µM 41.9% | K-562 leukemia; 10 µM 33.9% | K-562 leukemia; 30 µM 28.3% | MALME-3M melanoma; 1 µM 60.5% | MALME-3M melanoma; 10 µM 61.4% | MALME-3M melanoma; 30 µM 66% | MDA-MB-231 breast; 1 µM 78.6% | MDA-MB-231 breast; 10 µM 69.1% | MDA-MB-231 breast; 30 µM 71.9% | RXF 393 renal; 1 µM 98.3% | RXF 393 renal; 10 µM 79.9% | SF-268 CNS; 1 µM 86.9% | SF-268 CNS; 10 µM 70.9% | SF-268 CNS; 30 µM 98.7% | SF-295 CNS; 1 µM 58.1% | SF-295 CNS; 10 µM 37.1% | SF-295 CNS; 30 µM 33.9% | SF-539 CNS; 1 µM 67.1% | SF-539 CNS; 10 µM 66.7% | SF-539 CNS; 30 µM 69.2% | UACC-257 melanoma; 1 µM 60.5% | UACC-257 melanoma; 10 µM 55.7% | UACC-257 melanoma; 30 µM 47.7%

CCc1ccccc1-n1c(N)c(C#N)c(-c2ccc(OC)c(OC)c2)c(C#N)c1=O
inactive: DU-145 prostate; 10 µM 115% | DU-145 prostate; 100 µM 37.6% | K-562 leukemia; 10 µM 111% | K-562 leukemia; 100 µM 124% | MALME-3M melanoma; 10 µM 103% | MDA-MB-231 breast; 10 µM 105% | MDA-MB-231 breast; 100 µM 23.3% | RXF 393 renal; 10 µM 111% | SF-268 CNS; 10 µM 102% | SF-295 CNS; 10 µM 101% | SF-295 CNS; 100 µM 19.7% | SF-539 CNS; 10 µM 118% | UACC-257 melanoma; 10 µM 128% | UACC-257 melanoma; 100 µM 96.8% | M14 melanoma; 10 µM 112% | M14 melanoma; 100 µM 37.1%
active: MALME-3M melanoma; 100 µM -31.2% | RXF 393 renal; 100 µM -21.6% | SF-268 CNS; 100 µM 0.0621% | SF-539 CNS; 100 µM -54.9%
